# Results from PubChem BioAssay (NCATS).
# Results filed as inconclusive are left out. A call without a number means that no potency is given here. A number with no mark means an inactive call. Calls of active or inactive are those of the source. The call rests on the fitted dose curve; in most records, active means well fitted curve in the direction sought with a large enough effect; inconclusive means small, poorly fitted or top-dose-only effect, or another doubt; inactive means no such curve, though single readings can be large; an effect the other way counts as inactive or inconclusive.
# Tests used:
# [1] = biological target: Rap guanine nucleotide exchange factor 3 (Homo sapiens) (UniProt O95398); test: Confirmatory qHTS for agonist of cAMP-regulated guanine nucleotide exchange factor 3 (EPAC1) (AID 1645881);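 further: EPAC1 catalysed release of BODIPY-GDP from Rap1B seen as fluorescence loss; nearly all actives have a fitted effect of over 75% in size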
# [2] = biological target: Rap guanine nucleotide exchange factor 3 (Homo sapiens) (UniProt O95398); test: Counterscreen qHTS for antagonist of cAMP-regulated guanine nucleotide exchange factor 3 (EPAC1) (AID 1645888);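 further: fluorescence loss as bound BODIPY-GDP is released from Rap1B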
# Method in brief: (§1)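 Rap1B-BODIPY-GDP 250 nM + GDP 50 uM; cpds 7-pt, final 9.74 nM–152 uM (activator mode) or from 7.32 nM upwards (inhibitor mode); RT; FI 480/540 nm at 5 and 30 min, then ± cAMP, reread.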
# [3] = biological target: Rap guanine nucleotide exchange factor 3 (Homo sapiens) (UniProt O95398); test: Counterscreen qHTS for agonist of cAMP-regulated guanine nucleotide exchange factor 3 (EPAC1) (AID 1645889); further: nearly all actives have a fitted effect of over 40% in size
# Method in brief: as §1
# [4] = biological target: Rap guanine nucleotide exchange factor 4 (Homo sapiens) (UniProt Q8WZA2); test: Confirmatory qHTS for agonist of cAMP-regulated guanine nucleotide exchange factor 4 (EPAC2) (AID 1645884);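 further: nucleotide exchange releases bodipy-GDP from Rap1 and this lowers its fluorescence; nearly all actives have a fitted effect of over 65% in size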
# [5] = biological target: Rap guanine nucleotide exchange factor 4 (Homo sapiens) (UniProt Q8WZA2); test: Confirmatory qHTS for antagonist of cAMP-regulated guanine nucleotide exchange factor 4 (EPAC2) (AID 1645885); further: nearly all actives have a fitted effect of over 25% in size
# Sequence of Rap guanine nucleotide exchange factor 4 (Homo sapiens) (Q8WZA2 whole entry, looked up): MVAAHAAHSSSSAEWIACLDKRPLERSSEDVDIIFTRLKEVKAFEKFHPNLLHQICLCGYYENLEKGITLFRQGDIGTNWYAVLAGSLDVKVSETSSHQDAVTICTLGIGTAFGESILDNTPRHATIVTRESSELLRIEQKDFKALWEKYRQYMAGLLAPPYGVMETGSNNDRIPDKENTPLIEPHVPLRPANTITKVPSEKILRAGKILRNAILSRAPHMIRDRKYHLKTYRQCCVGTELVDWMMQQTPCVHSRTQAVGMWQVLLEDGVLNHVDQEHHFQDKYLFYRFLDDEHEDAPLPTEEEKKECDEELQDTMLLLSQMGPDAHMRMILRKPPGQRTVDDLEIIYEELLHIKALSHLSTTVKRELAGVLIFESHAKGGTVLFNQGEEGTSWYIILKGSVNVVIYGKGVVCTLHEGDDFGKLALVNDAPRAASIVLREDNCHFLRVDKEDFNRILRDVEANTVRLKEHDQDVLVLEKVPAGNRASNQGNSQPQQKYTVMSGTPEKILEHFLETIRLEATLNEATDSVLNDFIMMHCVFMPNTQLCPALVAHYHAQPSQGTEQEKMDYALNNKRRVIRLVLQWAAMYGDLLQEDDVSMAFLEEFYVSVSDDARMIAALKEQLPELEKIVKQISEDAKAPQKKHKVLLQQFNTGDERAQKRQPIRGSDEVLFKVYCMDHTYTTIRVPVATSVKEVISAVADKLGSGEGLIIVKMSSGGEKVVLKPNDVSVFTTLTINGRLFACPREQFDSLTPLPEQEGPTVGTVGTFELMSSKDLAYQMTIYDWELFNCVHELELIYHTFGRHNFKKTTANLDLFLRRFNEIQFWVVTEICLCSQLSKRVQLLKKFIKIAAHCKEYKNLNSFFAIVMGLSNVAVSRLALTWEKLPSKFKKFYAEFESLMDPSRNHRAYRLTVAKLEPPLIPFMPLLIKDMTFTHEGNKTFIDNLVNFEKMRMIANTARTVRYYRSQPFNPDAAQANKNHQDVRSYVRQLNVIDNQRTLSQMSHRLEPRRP
# Sequence of Rap guanine nucleotide exchange factor 3 (Homo sapiens) (O95398 whole entry, looked up): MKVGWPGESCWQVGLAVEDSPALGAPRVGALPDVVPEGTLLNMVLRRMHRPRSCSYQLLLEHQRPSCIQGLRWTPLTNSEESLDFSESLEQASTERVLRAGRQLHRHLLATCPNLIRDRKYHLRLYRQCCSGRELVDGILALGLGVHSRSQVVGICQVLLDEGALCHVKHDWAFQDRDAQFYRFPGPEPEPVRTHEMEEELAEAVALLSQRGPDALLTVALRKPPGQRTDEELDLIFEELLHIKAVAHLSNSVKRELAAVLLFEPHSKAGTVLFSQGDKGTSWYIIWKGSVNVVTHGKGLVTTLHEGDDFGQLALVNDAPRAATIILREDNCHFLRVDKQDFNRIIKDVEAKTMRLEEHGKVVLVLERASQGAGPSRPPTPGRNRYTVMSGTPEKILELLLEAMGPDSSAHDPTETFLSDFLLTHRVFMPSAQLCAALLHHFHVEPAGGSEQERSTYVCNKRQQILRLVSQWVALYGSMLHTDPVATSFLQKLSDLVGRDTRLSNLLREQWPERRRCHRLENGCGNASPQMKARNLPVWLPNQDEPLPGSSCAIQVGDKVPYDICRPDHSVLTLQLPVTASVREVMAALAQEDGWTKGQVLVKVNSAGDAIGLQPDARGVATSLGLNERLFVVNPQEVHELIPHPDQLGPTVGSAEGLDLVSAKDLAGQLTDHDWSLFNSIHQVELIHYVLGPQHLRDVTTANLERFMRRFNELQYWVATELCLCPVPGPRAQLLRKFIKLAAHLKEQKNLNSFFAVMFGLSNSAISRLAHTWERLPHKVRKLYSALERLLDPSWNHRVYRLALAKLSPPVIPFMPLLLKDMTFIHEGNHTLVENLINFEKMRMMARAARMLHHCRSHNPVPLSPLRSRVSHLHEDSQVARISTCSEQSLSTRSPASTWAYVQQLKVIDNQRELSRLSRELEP
smiles,measurement,setting,value
N#Cc1c(N)c(C#N)c(-c2ccc(O)cc2)c2c1CCCC2,Potency,[1],inactive
same,Potency,[2],inactive
O=C(Nc1ccc(F)cc1)c1cccc(N2C(=O)C3C4C=CC(C5CC45)C3C2=O)c1 (centres undefined),Potency,[1],inactive
same,Potency,[2],inactive
COc1ccccc1C1CC(=O)Oc2cc(C)c(Br)c(C)c21 (centres undefined),Potency,[1],inactive
same,Potency,[2],inactive
COc1ccc(C(=O)/C=C/c2ccccc2)c(OC)c1,Potency,[1],inactive
same,Potency,[2],inactive
COc1cccc(-c2coc3c(C)c4oc(=O)c(CCC(=O)O)c(C)c4cc23)c1,Potency,[1],inactive
same,Potency,[2],inactive
same,Potency,[3],inactive
COc1ccccc1CNC(=O)C1(C)CCN1Cc1ccc2ccccc2c1 (centres undefined),Potency,[1],inactive
same,Potency,[2],inactive
same,Potency,[3],inactive
COc1ccc(C(=O)c2oc3ccc(OC)cc3c2N)cc1,Potency,[1],inactive
same,Potency,[2],inactive
same,Potency,[3],inactive
Cc1ccc2sc(N(CCCN(C)C)C(=O)c3nc4ccccc4s3)nc2c1C,Potency,[1],inactive
same,Potency,[2],inactive
CCCC(C(=O)Nc1ccc(S(=O)(=O)Nc2nccs2)cc1)c1ccccc1 (centres undefined),Potency,[1],inactive
same,"activity change, negative = inhibition",[2],-24.2% [at 30.8 µM]
same,activation,[3],8.61% [at 30.8 µM]
COc1ccc2c(c1)C(SCC(=O)NCCc1ccc(Cl)cc1)CC(C)(C)O2 (centres undefined),activation,[4],"12.3% [at 17.1 µM, percent relative to cAMP agonist control]"
same,Potency,[5],inactive
same,"activity change, negative = inhibition",[2],8.95% [at 30.8 µM]
O=C(Nc1cccc(C(F)(F)F)c1)C1Cc2c(-c3ccccc3)ccnc2O1 (centres undefined),activation,[4],"3.96% [at 17.1 µM, percent relative to cAMP agonist control]"
same,Potency,[5],inactive
same,"activity change, negative = inhibition",[2],-3.59% [at 30.8 µM]
CC1(C)CC2CC(C)(CN2C(=O)c2cc(-c3ccccc3O)on2)C1 (centres undefined),activation,[4],"10.5% [at 17.1 µM, percent relative to cAMP agonist control]"
same,Potency,[5],inactive
same,"activity change, negative = inhibition",[2],5.82% [at 30.8 µM]
O=C(c1ccccc1Br)N(Cc1ccccc1)c1ccccc1,activation,[4],"0.0919% [at 17.1 µM, percent relative to cAMP agonist control]"
same,Potency,[5],inactive
same,"activity change, negative = inhibition",[2],-1.15% [at 30.8 µM]
CCCC/C=C/[C@H](c1ccccc1)[C@H](CO)Cc1cccnc1,Potency,[1],inactive
same,Potency,[3],inactive
O=C1N(Cc2ccccc2Cl)c2ccccc2C1(O)c1c[nH]c2ccccc12 (centres undefined),Potency,[4],inactive
same,Potency,[5],inactive
same,Potency,[2],inactive
Cc1nc2ccccc2c(C)c1C(=O)c1ccccc1,Potency,[1],inactive
same,activation,[3],-2.6% [at 30.8 µM]
CC(=O)N(CCC(c1ccco1)C(C)C)Cc1ccc(OC(C)C)cc1 (centres undefined),Potency,[1],inactive
same,Potency,[3],inactive
COC(=O)C1=C(C)N(Cc2ccco2)C(=O)N[C@H]1c1cccc(C(F)(F)F)c1,Potency,[1],inactive
same,Potency,[3],inactive
O=C1Nc2ccccc2N=C(c2ccccc2)c2ccccc21,Potency,[1],inactive
same,activation,[3],39.2% [at 30.8 µM]
COc1ccc(C2CC(=O)Oc3cc(OC)c(OC)c(OC)c32)cc1 (centres undefined),Potency,[1],inactive
same,"activity change, negative = inhibition",[2],-24.9% [at 30.8 µM]
same,activation,[3],20% [at 30.8 µM]
O=C(COc1ccc(F)cc1Br)NCC1COc2ccccc2O1 (centres undefined),Potency,[1],inactive
same,Potency,[2],inactive
same,Potency,[3],inactive
CCOc1cc(/C=N/NC(=O)c2ccc(-c3csc(Nc4ccc(C)cc4)n3)cc2)ccc1OCC(=O)O,Potency,[4],inactive
same,Potency,[5],inactive
same,Potency,[2],inactive
CCC(=O)N(CCC(c1ccc(C)cc1)c1ccco1)Cc1ccco1 (centres undefined),Potency,[1],inactive
same,"activity change, negative = inhibition",[2],-11.4% [at 30.8 µM]
same,activation,[3],19.5% [at 30.8 µM]
CC(/C=C1\SC(=S)N(c2ccc(C(=O)O)cc2)C1=O)=C\c1ccccc1,activation,[4],"7.79% [at 17.1 µM, percent relative to cAMP agonist control]"
same,Potency,[5],inactive
same,"activity change, negative = inhibition",[2],1.04% [at 30.8 µM]
C/C(=N\O)C(=O)OC1CC(C)CCC1C(C)C (centres undefined),Potency,[1],inactive
same,Potency,[3],inactive
CCOC(=O)c1c(CC(C)C)csc1NC(C)=O,Potency,[1],inactive
same,Potency,[3],inactive
O=C(N/N=C/c1ccc(O)c(O)c1)C1c2ccccc2Oc2ccccc21,Potency,[4],inactive
same,Potency,[5],inactive
same,Potency,[2],inactive
CCOc1ccc(N(Cc2ccc(OC)cc2)C(=O)c2ccco2)cc1,Potency,[1],inactive
same,Potency,[3],inactive
Cc1ccc(N(Cc2ccc([N+](=O)[O-])cc2)C(=O)c2ccco2)cc1C,Potency,[1],inactive
same,Potency,[2],inactive
same,Potency,[3],inactive
CCc1nc2c(OCc3ccc(C(F)(F)F)cc3)cccn2c1N(C)C(=O)CC(C)C,Potency,[1],inactive
same,Potency,[3],inactive
CCc1nc2c(OCc3ccc(C(F)(F)F)cc3)cccn2c1N(C)C(=O)C1CC1,Potency,[1],inactive
same,Potency,[3],inactive
O=C(CSc1ncnc2[nH]ncc12)Nc1cccc(Oc2ccccc2)c1,activation,[4],"10.9% [at 17.1 µM, percent relative to cAMP agonist control]"
same,Potency,[5],inactive
same,"activity change, negative = inhibition",[2],-9.96% [at 30.8 µM]
COC(=O)c1ccc2nc(-c3ccc(Cl)cc3)c(Cc3ccccc3OC)n2c1,Potency,[1],inactive
same,Potency,[2],inactive
same,Potency,[3],inactive
Cc1ccc(C(=O)N(Cc2ccco2)Cc2sccc2C)cc1,Potency,[4],inactive
same,Potency,[5],inactive
same,Potency,[2],inactive
C/C(=N\N(Cc1ccccc1)c1ccccc1)c1ccncc1,activation,[4],"-6.71% [at 17.1 µM, percent relative to cAMP agonist control]"
same,Potency,[5],inactive
